The list is not random: actives were taken first. Their share in the collection is about 3.2%.
TcdB GH inh – blocks C. difficile toxin B glycohydrolase activity; P18177; TcdB glycohydrolase enzymatic assay, plate reader; inhibition, % at 9.99 µM; hit rate 0.24% among 350,000; AID 652162
Y pestis TopoI – inhibitors of Yersinia pestis topoisomerase I; Y. pestis Topo-I cleavage product accumulation, plate reader; activity, % at 10 µM; hit rate 0.064% among 360,000; AID 504884; in the data active = activity above about 50%, passing the limit was not always enough
GDH-TPI counter-1 – inhibits GDH-TPI coupling enzymes, artifact for Mtb FBA screen. GDH-TPI coupled enzyme counterscreen, NADH absorbance. inhibition, % at 4.8 µM. hit rate 1.2% among 360,000; in the data active = inhibition above about 30%;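 also: 0% = DMSO wells and 100% = wells lacking the enzyme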
PrPC TRFRET – cell surface PrPC inhibition, primary TR-FRET screen; P04156; TR-FRET read-out; inhibition, % at 13.8 µM; hit rate 0.43% among 370,000; AID 720596; in the data active = inhibition above about 24%; also: 0% = median of the test wells and 100% = reference compound wells
Mtb FBA inh – inhibitors of M. tuberculosis fructose-bisphosphate aldolase. P9WQA3. purified M. tuberculosis FBA, fluorescence read-out. inhibition, % at 1 µM. hit rate 2.3% among 360,000; in the data active = inhibition above about 27%;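 also: 0% = vehicle and 100% = reference inhibitor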
Target sequence (P9WQA3 whole entry, looked up): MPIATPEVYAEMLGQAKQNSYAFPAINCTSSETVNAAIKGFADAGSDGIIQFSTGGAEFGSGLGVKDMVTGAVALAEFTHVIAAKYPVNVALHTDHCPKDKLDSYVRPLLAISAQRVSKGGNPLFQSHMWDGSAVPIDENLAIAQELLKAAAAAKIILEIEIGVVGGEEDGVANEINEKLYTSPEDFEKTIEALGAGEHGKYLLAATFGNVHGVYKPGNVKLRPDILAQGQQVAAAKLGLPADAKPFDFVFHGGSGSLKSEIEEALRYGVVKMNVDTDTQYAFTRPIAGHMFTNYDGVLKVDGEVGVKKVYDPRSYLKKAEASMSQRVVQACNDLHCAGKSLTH
Mtb FBA inh conf – Mtb FBA inhibition, confirmed; AID 651616; shares compounds with Mtb FBA inh; hit rate 78% among 5,600; inhibition, % at 1 µM; purified M. tuberculosis FBA, fluorescence read-out; in the data active = inhibition above about 27%;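 also: 0% = vehicle wells and 100% = reference inhibitor wells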
GDH-TPI counter-2 – counter-screen for M. tuberculosis FBA inhibitors: GDH-TPI coupled enzyme inhibition | shares compounds with Mtb FBA inh | GDH-TPI coupled enzyme counterscreen, fluorescence | inhibition, % at 1 µM | hit rate 81% among 5,600
GDH-TPI dose – inhibits GDH-TPI coupling enzymes in dose response; hit rate 79% among 170; GDH-TPI coupled enzyme assay, fluorescence, artifact counterscreen; IC50, µM; shares compounds with Mtb FBA inh; call rule not given here
* marks the source's active call; other numbers are inactive results. Rule as the data show it, unless noted: active = inhibition above about 10%; inactive = the rest.

COC(=O)C1=CN(Cc2ccc(OC)c(OC)c2)C=C(C(=O)OC)C1c1ccc(F)cc1 was read as TcdB GH inh 0, Y pestis TopoI 1, GDH-TPI counter-1 24, PrPC TRFRET 2, Mtb FBA inh 97*, Mtb FBA inh conf active and GDH-TPI counter-2 142*.
Cc1cc(C)n2cc(CSc3nnnn3C)nc2n1 was read as Y pestis TopoI -4, GDH-TPI counter-1 6, PrPC TRFRET -2, Mtb FBA inh 28*, Mtb FBA inh conf active and GDH-TPI counter-2 187*.
Screening Cc1ccc(-c2nc3ccccc3nc2NN)cc1 returned TcdB GH inh 9, Y pestis TopoI 3, GDH-TPI counter-1 9, PrPC TRFRET -16, Mtb FBA inh 31*, Mtb FBA inh conf 14, GDH-TPI counter-2 9 and GDH-TPI dose >10.
`C[C@@H]1CN([C@@H](C)CO)C(=O)Cc2cc(NC(=O)CCN3CCOCC3)ccc2O[C@H]1CN(C)C(=O)NC1CCCCC1` gave TcdB GH inh 0.
`O=C(CN1C(=O)NC2(CCCCCCC2)C1=O)N1CCN(C(=O)c2ccco2)CC1` gave Y pestis TopoI 6, GDH-TPI counter-1 0, PrPC TRFRET 1, Mtb FBA inh 42*, Mtb FBA inh conf active and GDH-TPI counter-2 161*.
Cc1nnc(NC(=O)c2sc3nc(-c4cccs4)cc(C(F)(F)F)c3c2N)s1 was read as TcdB GH inh 1, Y pestis TopoI 7, GDH-TPI counter-1 43*, PrPC TRFRET -5, Mtb FBA inh 33*, Mtb FBA inh conf 5 and GDH-TPI counter-2 2.
COc1ccc2nc3oc(C(=O)NCCCOC(C)C)cc3cc2c1 was read as TcdB GH inh -1, Y pestis TopoI 7, GDH-TPI counter-1 13, PrPC TRFRET -22, Mtb FBA inh 111*, Mtb FBA inh conf 7 and GDH-TPI counter-2 2.
`CC(CC(=O)Nc1ccc2c(c1)c(=O)n(C)n2-c1ccccc1)c1ccccc1` (configuration not stated) gave TcdB GH inh 0, Y pestis TopoI 14, GDH-TPI counter-1 5, PrPC TRFRET 9 and Mtb FBA inh 13.
Screening C[C@@H]1CN([C@H](C)CO)C(=O)c2cc(NS(C)(=O)=O)ccc2O[C@@H]1CN(C)C(=O)NC1CCCCC1 returned TcdB GH inh 0.
COc1cccc(C(O)c2ncc(-c3cccc4ccccc34)[nH]2)c1 (configuration not stated) was read as TcdB GH inh 0, Y pestis TopoI 8, GDH-TPI counter-1 -12, PrPC TRFRET -3, Mtb FBA inh 48*, Mtb FBA inh conf 56* and GDH-TPI counter-2 47*.
COc1ccc(/C=N/NC(=O)c2ccc(NC(C)=O)cc2)cc1COc1ccc(F)cc1F was read as TcdB GH inh 1, Y pestis TopoI 4, GDH-TPI counter-1 15, PrPC TRFRET 17, Mtb FBA inh 30*, Mtb FBA inh conf 75* and GDH-TPI counter-2 59*.
For Cc1ccccc1C(=O)N1CCN(c2ccc(NC(=O)c3ccc([N+](=O)[O-])o3)cc2)CC1 the results were TcdB GH inh 0, Y pestis TopoI 1, GDH-TPI counter-1 18, PrPC TRFRET 4 and Mtb FBA inh -2.
Screening Cc1ccc(-c2cc3ccccc3nc2N)cc1 returned TcdB GH inh 2, Y pestis TopoI 11, GDH-TPI counter-1 -4, PrPC TRFRET 8, Mtb FBA inh 46*, Mtb FBA inh conf 88* and GDH-TPI counter-2 80*.
CCCC(=O)Nc1ccc2c(c1)OC[C@H](C)N(Cc1cncnc1)C[C@H](C)[C@@H](OC)CN(C)C2=O was read as TcdB GH inh -1.
Screening COCCNc1oc(-c2ccc(F)cc2)nc1C#N returned Y pestis TopoI -6, GDH-TPI counter-1 9, PrPC TRFRET -3, Mtb FBA inh 107*, Mtb FBA inh conf 8 and GDH-TPI counter-2 -1.
For C[C@H](O)C#Cc1ccc2c(c1)O[C@H](CN(C)C(=O)c1ccccc1)[C@H](C)CN([C@@H](C)CO)S2(=O)=O the results were TcdB GH inh -1.
Screening Cc1ccc(C)c(Oc2coc3cc(O)ccc3c2=O)c1 returned TcdB GH inh -2, Y pestis TopoI 0, GDH-TPI counter-1 20, PrPC TRFRET 3, Mtb FBA inh 38*, Mtb FBA inh conf 128* and GDH-TPI counter-2 104*.
Screening COc1ccc2nc(C(c3ccc(C)cc3)n3c(-c4ccccc4Br)nc4ccccc43)[nH]c2c1 (configuration not stated) returned TcdB GH inh 1, PrPC TRFRET 3, Mtb FBA inh 52*, Mtb FBA inh conf active and GDH-TPI counter-2 active.
C=C[C@@H](COC(C)=O)N(C(=O)OC(C)(C)C)S(=O)(=O)c1ccc(Br)cc1 was read as TcdB GH inh 1.
For Cc1ccn2c(NC3CCCCC3)c(-c3cccc(SC4CCCCC4)c3)nc2c1 the results were TcdB GH inh 6, Y pestis TopoI 13, GDH-TPI counter-1 2, PrPC TRFRET 7 and Mtb FBA inh 21.
CCOc1ccc2nc(NCCNC(=O)C(C)C)c(C)cc2c1 was read as Y pestis TopoI -1, GDH-TPI counter-1 22, PrPC TRFRET -2, Mtb FBA inh 35*, Mtb FBA inh conf 86* and GDH-TPI counter-2 66*.
`Cc1ccc(-n2nc(C)c3c(C)c(CCC(=O)O)c(C)nc32)cc1` gave TcdB GH inh 7, Y pestis TopoI -9, GDH-TPI counter-1 2, PrPC TRFRET -4, Mtb FBA inh 68*, Mtb FBA inh conf 184* and GDH-TPI counter-2 117*.
Screening COc1ccc(CNC(=O)c2ccc3c(c2)N(C)CCS3)cc1 returned TcdB GH inh 0, Y pestis TopoI 7, GDH-TPI counter-1 20, PrPC TRFRET 12, Mtb FBA inh 52*, Mtb FBA inh conf 86* and GDH-TPI counter-2 59*.
For C[C@H](CO)N1C[C@H](C)[C@@H](CN(C)Cc2ccc3c(c2)OCCN3C)OCc2ccccc2-c2c(n(C)c3ccccc23)C1=O the results were TcdB GH inh 1.
`C[C@@H]1CCCCO[C@@H](CN(C)Cc2ccc(C(=O)Nc3ccccc3N)cc2)[C@@H](C)CN([C@H](C)CO)C(=O)c2cc(NS(=O)(=O)c3cn(C)cn3)ccc2O1` gave TcdB GH inh 0.
COc1ccc(CN(C)C[C@@H]2Oc3c(NC(=O)c4ccncc4)cccc3C(=O)N([C@@H](C)CO)C[C@H]2C)cc1 was read as TcdB GH inh 0.
For CC(=O)c1ccc(Nc2cc(C)nc3c(C)cccc23)cc1 the results were TcdB GH inh 3, Y pestis TopoI -6, GDH-TPI counter-1 19, PrPC TRFRET 5 and Mtb FBA inh -3.
CCCCSc1nc(SCC(=O)NCc2ccco2)c2c3c(sc2n1)COC(C)(CC)C3 (configuration not stated) was read as Y pestis TopoI 10, GDH-TPI counter-1 -6, PrPC TRFRET 7 and Mtb FBA inh 0.

Compound activity deposited in PubChem by several laboratories.
